Some test systems named below: CDKL3; CDKL5; CHEK1; CHEK2; CIT; CLK1; CLK2; CLK3; CLK4; CSF1R-autoinhibited.
Conditions in all cases: concentration: 1 μM, replicates: in singlicate; n = 1
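Also: KINOMEscan kinase panel screen.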

For the compound `COC(=O)c1c(-c2ccccc2)c2cc(C)ccc2c(=O)n1Cc1ccccc1`, the “%Inh” value in the assay with CDKL3, with CDKL5, in the assay with CHEK1, in the assay on CHEK2, in the assay on CIT and in the assay on CLK1 was 0% each time. Besides, the “%Inh” value in the assay on CLK2, with CLK3, in the assay with CLK4 and with CSF1R-autoinhibited was 0% each time.

For the compound `COc1cc2nccc(Nc3ccc(OCc4ccc(NC(C)=O)cc4)cc3)c2cc1OC.Cl` [GW440135], the “%Inh” value is reported as 20% in the assay on CDKL3; 0% with CDKL5; 0% in the assay on CHEK1; 0% in the assay on CHEK2; 0% in the assay with CIT; 8% in the assay with CLK1. Further, the “%Inh” value in the assay with CLK2 was found to be 0%; in the assay with CLK3, 10%; in the assay on CLK4 it was 0%; in the assay on CSF1R-autoinhibited, 25%.

As for `Nc1ncnc2c1ncn2-c1cccc2ccccc12` [SKF-97184], the “%Inh” value was 26% in the assay with CDKL3; 3% with CDKL5; 0% with CHEK1; 17% with CHEK2; 35% in the assay on CIT; 0% in the assay with CLK1. Besides, the “%Inh” value with CLK2 stood at 3%; with CLK3, 6%; with CLK4, 0%; with CSF1R-autoinhibited, 33%.

As to `Cc1cc(Nc2nc(-c3cccc(C)n3)nc3ccccc23)ccn1` [GW872411], the “%Inh” value in the assay on CDKL3 was 0%; with CDKL5 it was 0%; in the assay with CHEK1, 0%; in the assay with CHEK2, 0%; in the assay with CIT it was 0%; in the assay on CLK1, 11%. For the same compound, the “%Inh” value in the assay with CLK2, in the assay with CLK3, in the assay on CLK4 and with CSF1R-autoinhibited was 0% each time.

On to `COc1ccc(-n2cnc3c(N)ncnc32)cc1` [SKF-97236], for which the “%Inh” value with CDKL3 worked out at 0%; in the assay on CDKL5, 0%; with CHEK1, 2%; in the assay on CHEK2 it was 0%; in the assay with CIT it was 19%; with CLK1 it was 48%. Moreover, the “%Inh” value turned out to be 48% in the assay on CLK2, 0% in the assay on CLK3, 47% in the assay with CLK4 and 0% in the assay on CSF1R-autoinhibited.

As for `COc1cc(Nc2nccc(N3CCC(NC(=O)C(C)c4ccc(Cl)cc4)C3)n2)cc(OC)c1OC` (stereo not drawn) [GSK1379757], the “%Inh” value in the assay with CDKL3 came out at 0%; in the assay on CDKL5, 0%; in the assay on CHEK1, 0%; in the assay on CHEK2, 8%; in the assay with CIT, 9%; with CLK1, 22%. Further, the “%Inh” value turned out to be 0% in the assay on CLK2, 43% in the assay on CLK3, 18% with CLK4 and 0% with CSF1R-autoinhibited.

For `Cl.NS(=O)(=O)c1cccc(Nc2cc(-c3ccc(F)cc3)n[nH]2)c1` [GW824645], the “%Inh” value with CDKL3 amounted to 1%; with CDKL5, 0%; in the assay on CHEK1, 0%; in the assay on CHEK2 it was 0%; in the assay with CIT, 2%; in the assay on CLK1, 0%. Further, the “%Inh” value in the assay with CLK2, with CLK3, with CLK4 and with CSF1R-autoinhibited was 0% throughout.

For `CN1C(=O)C(Nc2ccccc2)=C(c2ccccc2)C1=O` [SB-300079], the “%Inh” value was determined as 19% in the assay on CDKL3; 0% with CDKL5; 0% with CHEK1; 0% in the assay with CHEK2; 4% in the assay on CIT; 0% with CLK1. Besides, the “%Inh” value in the assay on CLK2 is on record as 18%; in the assay on CLK3 it was 0%; in the assay with CLK4, 0%; with CSF1R-autoinhibited, 0%.

As for `Cc1nc(N(C)[C@H]2CN(C(=O)CC#N)CC[C@H]2C)c2cc[nH]c2n1`, the “%Inh” value in the assay with CDKL3 is 0%; in the assay with CDKL5 it was 6%; with CHEK1 it was 48%; with CHEK2, 0%; with CIT, 0%; in the assay with CLK1, 13%. The “%Inh” value with CLK2 came out at 15%; with CLK3, 0%; with CLK4 it was 0%; with CSF1R-autoinhibited it was 0%.
